± gives the standard deviation of the averaged measurements.
Columns and labels:
Assay in all cases: cell viability (% of vehicle); higher = less cytotoxic
HCI01 [1] = cells of a triple-negative basal-like breast cancer xenograft; details: 1 µM; 72 h
UCD52 [2] = cells of a triple-negative basal-like breast cancer xenograft; details: 1 µM; 72 h
WHIM2 [3] = cells of a triple-negative basal-like breast cancer xenograft; details: 1 µM; 72 h
WHIM30 [4] = cells of a triple-negative basal-like breast cancer xenograft; details: 1 µM; 72 h
HCI01 [5] = details: 10 µM; 72 h
HCI03 = cells of an ER-positive luminal breast cancer xenograft; details: 10 µM; 72 h
HCI09 = cells of a triple-negative luminal androgen receptor type breast cancer xenograft; details: 10 µM; 72 h
HCI11 = cells of an ER-positive luminal breast cancer xenograft; details: 10 µM; 72 h
HCI13 = cells of an ER-positive luminal breast cancer xenograft; details: 10 µM; 72 h
HCI16 = cells of a triple-negative basal-like breast cancer xenograft; details: 10 µM; 72 h
UCD52 [6] = details: 10 µM; 72 h
WHIM2 [7] = details: 10 µM; 72 h
WHIM30 [8] = details: 10 µM; 72 h

Question: How did the cell viability (HCI01 [1]) turn out when `CC(C)Nc1cc(-c2c[nH]c(C(=O)NC(CO)c3cccc(Cl)c3)c2)c(Cl)cn1` (stereo not drawn) was run?
Answer: 84.8

Question: And the cell viability (UCD52 [2])?
Answer: 59.1

Question: And the cell viability (WHIM2 [3])?
Answer: 72.7

Question: And the cell viability (WHIM30 [4])?
Answer: 78.4

Question: What about the cell viability (HCI01 [5]) of the same compound?
Answer: 39 ± 8.9

Question: And the cell viability (HCI03)?
Answer: 135

Question: What about the cell viability (HCI09) of the same compound?
Answer: 36.8 ± 21

Question: What about the cell viability (HCI11) of the same compound?
Answer: 81.7

Question: And the cell viability (HCI13)?
Answer: 43.5 ± 2.5

Question: And the cell viability (HCI16)?
Answer: 106

Question: What about the cell viability (UCD52 [6]) of the same compound?
Answer: 56.5 ± 4

Question: What about the cell viability (WHIM2 [7]) of the same compound?
Answer: 45.3 ± 6.3

Question: And the cell viability (WHIM30 [8])?
Answer: 104 ± 10

Question: How did the cell viability (HCI01 [1]) turn out when `Br.Cc1ccc(Sc2ccccc2N2CCNCC2)c(C)c1` was run?
Answer: 113

Question: What about the cell viability (UCD52 [2]) of the same compound?
Answer: 71.2

Question: What about the cell viability (WHIM2 [3]) of the same compound?
Answer: 102

Question: And the cell viability (WHIM30 [4])?
Answer: 80.6

Question: And the cell viability (HCI01 [5])?
Answer: 28 ± 3

Question: What about the cell viability (HCI03) of the same compound?
Answer: 44.4

Question: And the cell viability (HCI09)?
Answer: 17.5 ± 4

Question: What about the cell viability (HCI11) of the same compound?
Answer: 76.7

Question: And the cell viability (HCI13)?
Answer: 39.1 ± 6.4

Question: And the cell viability (HCI16)?
Answer: 35.3

Question: And the cell viability (UCD52 [6])?
Answer: 23.6 ± 4.2

Question: And the cell viability (WHIM2 [7])?
Answer: 33.9 ± 14

Question: And the cell viability (WHIM30 [8])?
Answer: 26.9 ± 4.6

Question: How did the cell viability (HCI01 [1]) turn out when `CN1CCCC1CCOC(C)(c1ccccc1)c1ccc(Cl)cc1.O=C(O)C=CC(=O)O` (stereo not drawn) [Clemastine Fumarate] was run?
Answer: 98.5

Question: And the cell viability (UCD52 [2])?
Answer: 85.8

Question: And the cell viability (WHIM2 [3])?
Answer: 103

Question: What about the cell viability (WHIM30 [4]) of the same compound?
Answer: 78.8

Question: What about the cell viability (HCI01 [5]) of the same compound?
Answer: 95.7 ± 30

Question: And the cell viability (HCI03)?
Answer: 79.3

Question: And the cell viability (HCI09)?
Answer: 52.8 ± 36

Question: And the cell viability (HCI11)?
Answer: 69.2

Question: What about the cell viability (HCI13) of the same compound?
Answer: 136 ± 24

Question: What about the cell viability (HCI16) of the same compound?
Answer: 74.4

Question: And the cell viability (UCD52 [6])?
Answer: 36.5 ± 3.4

Question: And the cell viability (WHIM2 [7])?
Answer: 37.8 ± 3

Question: And the cell viability (WHIM30 [8])?
Answer: 104 ± 10

Question: `COC(=O)C1=C(C)NC(C)=C(C(=O)OC2CCCN(Cc3ccccc3)C2)C1c1cccc([N+](=O)[O-])c1.Cl` (stereo not drawn) [Benidipine HCl] was tested. Which cell viability (HCI01 [1]) did it give?
Answer: 96.3

Question: And the cell viability (UCD52 [2])?
Answer: 88.8

Question: What about the cell viability (WHIM2 [3]) of the same compound?
Answer: 105

Question: What about the cell viability (WHIM30 [4]) of the same compound?
Answer: 93.7

Question: And the cell viability (HCI01 [5])?
Answer: 82.1 ± 16

Question: What about the cell viability (HCI03) of the same compound?
Answer: 68.3

Question: And the cell viability (HCI09)?
Answer: 27.9 ± 14

Question: What about the cell viability (HCI11) of the same compound?
Answer: 83.2

Question: What about the cell viability (HCI13) of the same compound?
Answer: 36.2 ± 7.7

Question: What about the cell viability (HCI16) of the same compound?
Answer: 87.5

Question: What about the cell viability (UCD52 [6]) of the same compound?
Answer: 51.4 ± 7.1

Question: And the cell viability (WHIM2 [7])?
Answer: 31.1 ± 6.1

Question: And the cell viability (WHIM30 [8])?
Answer: 64 ± 4.1

Question: With `O=C(c1ccc(F)c(F)c1Nc1ccc(I)cc1F)N1CC(O)(C2CCCCN2)C1` (stereo not drawn) [Cobimetinib] as the compound, how does the cell viability (HCI01 [1]) read?
Answer: 74.9

Question: And the cell viability (UCD52 [2])?
Answer: 52.9

Question: And the cell viability (WHIM2 [3])?
Answer: 58.8

Question: And the cell viability (WHIM30 [4])?
Answer: 59.8

Question: What about the cell viability (HCI01 [5]) of the same compound?
Answer: 76.8 ± 21

Question: And the cell viability (HCI03)?
Answer: 80.6

Question: And the cell viability (HCI09)?
Answer: 64.7 ± 24

Question: And the cell viability (HCI11)?
Answer: 82.8

Question: And the cell viability (HCI13)?
Answer: 74.8 ± 0.28

Question: What about the cell viability (HCI16) of the same compound?
Answer: 63.2

Question: What about the cell viability (UCD52 [6]) of the same compound?
Answer: 42.65 ± 0.23

Question: And the cell viability (WHIM2 [7])?
Answer: 48.9 ± 3.3

Question: What about the cell viability (WHIM30 [8]) of the same compound?
Answer: 78.2 ± 2.8

Question: Which cell viability (HCI01 [1]) does the source give for `Cc1nc(NC(=O)N2CCCC2C(N)=O)sc1-c1ccnc(C(C)(C)C(F)(F)F)c1` (stereo not drawn) here?
Answer: 74

Question: And the cell viability (UCD52 [2])?
Answer: 64.7

Question: And the cell viability (WHIM2 [3])?
Answer: 54.9

Question: What about the cell viability (WHIM30 [4]) of the same compound?
Answer: 83.3

Question: And the cell viability (HCI01 [5])?
Answer: 85.7 ± 9.2

Question: And the cell viability (HCI03)?
Answer: 45.8

Question: What about the cell viability (HCI09) of the same compound?
Answer: 28.8 ± 5.1

Question: What about the cell viability (HCI11) of the same compound?
Answer: 75.9

Question: What about the cell viability (HCI13) of the same compound?
Answer: 44.2 ± 6.9

Question: What about the cell viability (HCI16) of the same compound?
Answer: 93.6

Question: And the cell viability (UCD52 [6])?
Answer: 38.5 ± 2.5

Question: What about the cell viability (WHIM2 [7]) of the same compound?
Answer: 65.6 ± 19

Question: And the cell viability (WHIM30 [8])?
Answer: 65.9 ± 2
